Test results from PubChem BioAssay (NCATS).
Values joined by “and” are separate entries in the source; they are usually repeats but may differ in a detail not shown here. Equal entries are not always repeated. Inconclusive results are not listed. Active and inactive are the calls of the source. Unless noted, calls come from the whole dose curve.

What was measured:
[1] = qHTS Assay for Lipid Storage Modulators (AID 1519); conditions: Drosophila S3 cells, BODIPY lipid droplet/cell ratio, laser cytometry, cells loaded with oleic acid; for activity change, negative = inhibition: % is set by controls: 0 for no effect and ±100 for the full control effect
Outline: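 Cells seeded at 5,000 per well were treated with compounds over a concentration series and loaded with oleic acid (400 uM, as added). Lipid droplet fluorescence (488 nm excitation, 500-530 nm channel) was read by laser-scanning cytometry and normalized to 20 uM Triacsin C.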

[2] = qHTS Assay for Identification of Small Molecule Inducers of Hypoxia Response (AID 2120; active = well fitted curve in the direction sought with a large enough effect in the signal ratio, with a control signal flat, not every such curve was filed as active; the % refers to the signal ratio; note: 0% is about no effect); conditions: hypoxia response reporter cells, beta-lactamase ratio readout; series mostly up to 104 µM
Outline: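 Cell-based qHTS for reporter induction: hypoxia response element controlled beta-lactamase in ME-180 cells. Compounds incubated 17 h at 37 degrees C; activity from blue/green (460/530 nm) ratio, inducers ranked by AC50.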

[3] = measured here: cell count channel max response
[4] = measured here: lipid channel max response

Compound	activity change, negative = inhibition ([1]; at 25.7 µM (top of the series))	activity change, negative = inhibition ([1]; at 57.5 µM (top of the series))	max response [1, 3]	max response [1, 4]	outcome [2]
Cc1cc(C)nc(NS(=O)(=O)c2ccc(N)cc2)n1	1% (inactive)	8.29% (inactive)	-2.08% and -9.55%	-2.98% and 1.72%	inactive
O=C(Cn1ccnc1[N+](=O)[O-])NCCO	-0.0007% (inactive)	2.99% (inactive)	-9.52% and 14.9%	-8.62% and 19.4%	
CCN(CC)CCOC(=O)C(c1ccccc1)c1ccccc1	-0.714% (inactive)	-3.74% (inactive)	-10.9% and -9.85%	-13.6% and -9.37%	
CCN(CC)C(=O)c1cccc(C)c1		7.23% (inactive)	15.5%	28.9%	inactive
Cc1c(NC(=O)c2cccnc2)c(=O)n(-c2ccccc2)n1C	-1.84% (inactive)	5.04% (inactive)	3.68% and 18.2%	4.21% and 26.8%	
